Screening results as filed in PubChem BioAssay.
The entries come from a sample that favours hits as a whole.
HTT cytoprotect – cytoprotection in Huntington HTT-Q103 PC12 cell model; PC12 HTT-Q103 induced, cytoprotection, ATP luminescence, 40 h; actives 0.14% (n = 230,000); Potency, µM (highest dose often 56.4 µM), usual class: activators; note: nearly all actives have a fitted effect of over 45% in size
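Stable PC12 Q103-GFP cells in serum-supplemented, phenol red-free DMEM; induction by tebufenozide at 100 nM final; compound dose series; cell viability quantified luminescently from ATP.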
PNC assembly inh – inhibitors of perinucleolar compartment assembly | PC3M PTB-GFP, PNC prevalence imaging, 16 h; stronger effect = lower value | activity change (PNC), negative = inhibition, % at 10 µM | actives 3.1% (n = 140,000) | AID 2417;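 active = readout at or below -70, meaning at least 70% loss of cells showing the perinucleolar compartment, a nuclear body marking cancer cells; inconclusive = readout between -30 and a set limit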
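Read-out is percentage of cells bearing a perinucleolar compartment, from automated 20x imaging of fixed, Hoechst-stained PC3M PTB-GFP cells. Cells were seeded 4 h, then exposed 16 h to compound (23 nl of library stock) in duplicate plates.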
HTT aggregate – inhibitors of mutant huntingtin aggregate formation in PC12 cells; PC12 HttQ103-GFP aggregates, Acumen cytometry, 40 h; Potency, µM (titrated, usually from 46.1 µM), hits mostly inhibitors; actives 1.1% (n = 220,000); AID 1688; note: nearly all actives have a fitted effect of over 60% in size
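PC12 cells stably carrying ecdysone-inducible HTT exon 1 Q103–GFP were induced with tebufenozide (100 nM final) and treated with library compounds in titration. GFP aggregates in lysates were counted by laser scanning cytometry.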
Numbers stand for hits; 0 = inactive; ? = inconclusive; - = not tested or not shown; ! = not confirmed by another sample; [ ] = another dose, or the depositor's remark. Unless noted, calls come from the whole dose curve; as a rule, active = well fitted curve in the direction sought with a large enough effect; inconclusive = small, poorly fitted or top-dose-only effect, or another doubt; inactive = no such curve, though single readings can be large; an effect the other way counts as inactive or inconclusive.

SMILES	HTT cytoprotect	PNC assembly inh	HTT aggregate
CCOc1ccc(C2CC(=O)c3c([nH]c(C(=O)OC)c3C)C2)cc1OC (centres undefined)	?	0	0
CC(=O)Nc1cccc(C(=O)N2CCN(Cc3ccccc3)CC2)c1	0	?	0
Cc1ccc2[nH]c(=O)c(CN(Cc3cccs3)S(=O)(=O)c3ccc4c(c3)OCCO4)cc2c1	0[10 µM]	?	0
O=C1C2C3C=CC(C3)C2C(=O)N1CCC(=O)N1CCc2ccccc21 (centres undefined)	0[10 µM]	0	0
COc1cc(/C=N/NC(=O)c2cccc([N+](=O)[O-])c2)cc(OC)c1O	0	-	0
CCc1c(C)nc(N)c(C#N)c1-c1ccccc1	0[10 µM]	-	0[9.22 µM]
O=C(/C(=C\c1ccccc1)c1nc2ccccc2[nH]1)c1ccc(Cl)cc1	0[10 µM]	?	?
COc1ccc(CCC(=O)Nc2cc(Cl)ccc2OC)cc1	0	0	0[9.22 µM]
CCC(=O)Nc1cccc(NC(=O)c2cccc([N+](=O)[O-])c2C)c1	0[10 µM]	0	0
CCN1/C(=C/C=C/c2oc3ccc4ccccc4c3[n+]2CC)Oc2ccc3ccccc3c21	0[10 µM]	-	0.89µM
Cc1ccccc1C(=O)NCC(=O)NNC(=S)NC(=O)c1ccccc1	-	-83	0
COc1ccccc1NC(=O)CNC(=O)c1ccccc1	0	0	0
Fc1ccc(/C=N/N2CCOCC2)c(F)c1	0.708µM	-	0
COc1ccc(N(CC(=O)NCC(C)C)S(=O)(=O)c2ccccc2)cc1	0[10 µM]	-	0[9.22 µM]
CCCn1c(-c2ccc(OC)cc2)nc2ccccc21	0	0	0[9.22 µM]
Cc1cccc(NC(=O)c2cnc3n(c2=O)CCS3)c1	0[10 µM]	0	?
Cc1cccc(Nc2ncnc(N)c2[N+](=O)[O-])n1	0[10 µM]	-	?
Cc1sc(NC(=O)c2cccs2)c(C(=O)OC(C)C)c1C	0[10 µM]	-100.0	0
Cc1ccc(S(=O)(=O)CCSc2ccc(C(F)(F)F)cn2)cc1	0[10 µM]	-	0[9.22 µM]
CCCCCCCCCCCCCC[n+]1ccc(C)cc1	0	-	22µM
O=C(NC1CCS(=O)(=O)C1)/C(=C\c1ccco1)NC(=O)c1ccccc1 (centres undefined)	0[10 µM]	-	0[9.22 µM]
Cc1ccc(/C=C/C(=O)Nc2cc(=O)n(C)c(=O)n2C)o1	0[0.074 µM]	0	0
COc1cccc(C2CC(c3c(Cl)cccc3Cl)n3nc(N)nc3N2)c1 (centres undefined)	0[10 µM]	?	0
Cn1c(=O)c2c(nc(NCc3ccco3)n2Cc2ccc(Cl)cc2Cl)n(C)c1=O	0	0	?
c1ccc(-c2nc3ccccc3nc2-c2ccccn2)nc1	0[0.074 µM]	-86	0
SMILES	HTT cytoprotect	PNC assembly inh	HTT aggregate
COC(=O)NC(c1ccco1)C(C(C)=O)C(=O)OC (centres undefined)	0[10 µM]	-	-
CCCNS(=O)(=O)c1ccc(OCC(=O)Nc2ccccc2F)cc1	0[10 µM]	-112.0	0
O=C(Nc1ccccc1)N1N=C(c2ccc(F)cc2)CC1c1ccc(F)cc1 (centres undefined)	-	0	0
COc1cc(-c2nc(S(=O)(=O)c3ccccc3)c(N3CCOCC3)o2)cc(OC)c1OC	0	0	0
C/C(=N/NC(=O)c1ccoc1C)c1ccc(NC(=O)C2CCCC2)cc1	-	-86.9	0
Cc1cc(S(=O)(=O)Nc2ccccc2C(=O)O)ccc1Cl	0[0.074 µM]	-116.6	0
O=C1CCCC2=C1C(c1ccc(Cl)cc1)N1C(=O)CCSC1=N2 (centres undefined)	0[10 µM]	-100.0	0
O=C(COc1ccccc1[N+](=O)[O-])c1ccccc1	0	-	0[9.22 µM]
O=C(NCC1CCCO1)C(c1ccncc1)N(Cc1cccs1)C(=O)CN1C(=O)c2ccccc2S1(=O)=O (centres undefined)	0[10 µM]	-	0[9.22 µM]
CC1(C)CC(N2CCCC2)=CC(=[N+]2CCCCCC2)C1	0	-	2µM
CCNc1ncnc2c1cnn2C	0	-	0
CC(C)(C)C(=O)Nc1ccc(C(=O)N/N=C/c2ccccc2OC(=O)c2ccc(Cl)cc2)cc1	0[10 µM]	?	?
c1ccc(-c2nc(N3CCCCCC3)nc(-n3ccnc3)n2)cc1	0	0	0
CCOC(=O)c1cc(-c2ccc(OC(F)F)cc2)nc2c1c(=O)[nH]c(=O)n2C	-	-84	0
CSc1nc(-c2ccccc2)nc(N2CCN(C)CC2)c1C(C)=O	0	0	0
COc1ccc(C(=O)NN=C(Cc2ccccc2)Cc2ccccc2)cc1OC	-	0	0
CCC1CCCCN1CC(=O)c1c(C)[nH]c2ccccc12 (centres undefined)	0	0	0
CC1CCCCC1NC(=O)CCCn1c(=S)[nH]c2ccccc2c1=O (centres undefined)	0	-	0
Cc1nc2ccccc2c(=O)n1/N=C/c1cn(-c2ccccc2)nc1-c1cccs1	0	?	0
Cc1ccc(S(=O)(=O)N2CCOCC(=O)NCCOCCNC(=O)COCC2)cc1	0	0	0
Cc1noc(C(=O)NC2CCCCC2)c1Cl	0[10 µM]	-	0[9.22 µM]
CC(=O)N1CCC(=NNC(=O)c2cccs2)CC1	-	-109	0
Cc1c(NC(=O)C2CCCO2)cccc1[N+](=O)[O-] (centres undefined)	0[10 µM]	-85	0
O=C(CN1CCN(c2nc(-c3ccc(F)cc3)cs2)CC1)NCc1ccc2c(c1)OCO2	0[10 µM]	?	?
CCCN(c1ccc(C(=O)OC)cc1)S(=O)(=O)c1ccccc1	0	-	0
SMILES	HTT cytoprotect	PNC assembly inh	HTT aggregate
O=c1c2ccccc2nc(/C=C/c2ccc([N+](=O)[O-])o2)n1CCCO	0	-89	?
COc1cccc(/C=N/NC(=O)c2ccc([N+](=O)[O-])cc2Cl)c1O	0[10 µM]	0	7.1µM
N/C(COc1ccc(F)cc1)=N\NC(=O)c1cccnc1Oc1ccccc1	0	0	0
CC1(C)CC(N2CCN(c3ccccc3)CC2)=CC(=[N+]2CCCC2)C1	0[10 µM]	0	3.98µM
Cc1cc(C)nc(N2CCCC(C(=O)Nc3nnc(C)s3)C2)n1 (centres undefined)	0[10 µM]	0	0
O=C(NCc1ccccc1)c1ccc(=O)oc1	0[10 µM]	-	0[9.22 µM]
CCCNC(=O)CSc1nc(-c2cccs2)cc(C(F)(F)F)n1	0	0	0
Cn1cnnc1-c1cccc(NC(=O)c2cc(F)c(F)cc2Cl)c1	0	-	0
Cc1cn(C2OC(COC(=O)c3ccccc3)C(O)C2O)c(=O)[nH]c1=O (centres undefined)	0[10 µM]	-89	0
Cn1c(NC(=O)/C=C/c2ccco2)cc(=O)n(C)c1=O	0[10 µM]	-121	0
CN(Cc1ccccc1)C1=CC(=[N+]2CCCC2)CC(C)(C)C1	0[10 µM]	-	0[9.22 µM]
CCn1c(SCC(=O)C(C)(C)C)nnc1-c1ccccn1	0	0	0
COc1cc(OC)c(OC)cc1/C=N/NC(=O)c1ccc(=O)n(C)c1	0[10 µM]	?	0
CCc1[nH]c(=O)c(C#N)c2c1CSC(C)(C)C2	0[10 µM]	0	0
COc1ccc(C(=O)[C@]2(C)C=C(c3ccc(OC)cc3)[C@H](C)C2)cc1	35.5µM	-	-
O=C(O)C1CC(=O)N(Cc2ccc3c(c2)OCO3)C1 (centres undefined)	0	0	0
CC[n+]1c(/C=C/c2c[nH]c3ccccc23)ccc2cc(C)ccc21	0	-	8.9µM
Cc1ccc(OC(=O)N2CCOCC2)cc1	0	0	0
Cc1cc(C)nc(SCC(=O)N/N=C/c2cccn2-c2cccc(C(F)(F)F)c2)n1	0	-108.4	0
COc1cccc(CSc2nc3cc4c(cc3cc2C)OCCO4)c1	0[10 µM]	?	0
Nc1ccc(C(=O)NCC(=O)O)cc1	3.2µM!	-	0
CCCCCCCCCCCCCCCC[N+](C)(C)CCN(Cc1ccc(OC)cc1)c1ncccn1	?	-	0
